# Reference: the supplement of paper PMC12669032
# Values without a mark were called inactive.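 How the source made its calls: active = AUC reduced over 20% with Padj below 0.05 in at least 2 of 3 replicates; inactive = otherwise.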
# Experiments:
# Test in all cases: growth AUC relative to DMSO control (median of replicates) (fraction); higher = more growth (less inhibition), active = hit call of the paper
# Settings in all cases: 20 µM; 24 h
# Akkermansia muciniphila = test system: Akkermansia muciniphila
# Procedure, shortened: (§1)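 In round-bottom 96-well plates sealed with pierced gas-permeable seals, gut bacterial monocultures in mGAM were grown anaerobically at 37 °C from OD600 0.05 with 20 µM compound (1% DMSO). OD600 readings were taken hourly for 24 h, and the minimum OD was set to 0. Area under the growth curve was then normalised to the plate median of solvent-only wells, or to row and column medians on the industrial chemical plate. The value given is the median of three biological replicates grown on separate days.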
# Bacteroides caccae = test system: Bacteroides caccae
# Procedure, shortened: as §1
# Bacteroides clarus = test system: Bacteroides clarus
# Procedure, shortened: as §1
# Bacteroides dorei = test system: Bacteroides dorei
# Procedure, shortened: as §1
# Bacteroides stercoris = test system: Bacteroides stercoris
# Procedure, shortened: as §1
# [1] = test system: Bacteroides thetaiotaomicron
# Procedure, shortened: as §1
# Bacteroides uniformis = test system: Bacteroides uniformis
# Procedure, shortened: as §1
# [2] = test system: Bifidobacterium longum subsp. longum
# Procedure, shortened: as §1
# Clostridium difficile = test system: Clostridium difficile
# Procedure, shortened: as §1
# Collinsella aerofaciens = test system: Collinsella aerofaciens
# Procedure, shortened: as §1
# Coprococcus comes = test system: Coprococcus comes
# Procedure, shortened: as §1
# Escherichia coli ED1a = test system: Escherichia coli ED1a
# Procedure, shortened: as §1
# Escherichia coli IAI1 = test system: Escherichia coli IAI1
# Procedure, shortened: as §1
# Eubacterium rectale = test system: Eubacterium rectale
# Procedure, shortened: as §1
# [3] = test system: Fusobacterium nucleatum subsp. animalis
# Procedure, shortened: as §1
# Lactobacillus gasseri = test system: Lactobacillus gasseri
# Procedure, shortened: as §1
# Lactobacillus paracasei = test system: Lactobacillus paracasei
# Procedure, shortened: as §1
# Odoribacter splanchnicus = test system: Odoribacter splanchnicus
# Procedure, shortened: as §1
# [4] = test system: Parabacteroides distasonis
# Procedure, shortened: as §1
# Parabacteroides merdae = test system: Parabacteroides merdae
# Procedure, shortened: as §1
SMILES,growth AUC (Akkermansia muciniphila),growth AUC (Bacteroides caccae),growth AUC (Bacteroides clarus),growth AUC (Bacteroides dorei),growth AUC (Bacteroides stercoris),growth AUC [1],growth AUC (Bacteroides uniformis),growth AUC [2],growth AUC (Clostridium difficile),growth AUC (Collinsella aerofaciens),growth AUC (Coprococcus comes),growth AUC (Escherichia coli ED1a),growth AUC (Escherichia coli IAI1),growth AUC (Eubacterium rectale),growth AUC [3],growth AUC (Lactobacillus gasseri),growth AUC (Lactobacillus paracasei),growth AUC (Odoribacter splanchnicus),growth AUC [4],growth AUC (Parabacteroides merdae)
CCCCCCCCc1c(CC)nc2ncnn2c1N,1.05,1.03,0.991,0.989,0.953,0.97,0.973,0.995,0.972,0.926,1.01,0.986,0.978,0.988,1.04,0.904,0.931,0.989,0.946,0.964
C=CCc1ccc(O)c(OC)c1,0.933,0.993,1.04,1,0.975,0.967,1.03,1.01,1.01,0.973,0.971,1.03,1,1.01,1,0.95,0.957,0.96,0.97,0.996
CCCCOC(=O)COc1ccc(Cl)cc1Cl,1.06,0.975,1.02,0.996,1.09,0.987,1.02,0.965,0.999,0.957,0.991,0.981,1.03,0.979,1.08,1.06,0.839,0.946,0.994,0.979
CCOC(=O)C1=NN(c2ccc(Cl)cc2Cl)C(C)(C(=O)OCC)C1 (stereo not given),0.965,0.979,0.932,1.02,0.933,0.92,0.95,0.931,1.03,1.01,0.97,0.993,0.989,0.903,0.985,1.06,0.883,1.04,0.918,0.928
CN(C)C(=O)Nc1ccccc1,0.854,1.03,0.981,1,1.07,0.994,0.978,1.01,1.01,0.984,0.965,0.951,0.978,0.978,0.961,1.03,0.949,1.04,1.05,1.02
O=C(O)Cc1c(Cl)ccc(Cl)c1Cl,0.95,1,0.99,1.02,0.951,1,0.993,1.04,1,1,0.959,0.947,0.999,0.96,0.928,1.06,1.03,0.946,1.05,1.01
CCOC(=O)Nc1cccc(OC(=O)Nc2cccc(C)c2)c1,1.05,0.951,0.948,0.882,0.932,0.979,1.02,1.02,0.966,0.901,0.963,0.94,0.953,1.01,0.974,0.896,1.01,1.08,0.913,0.932
CN(C)C(=O)Nc1ccc(Oc2ccc(Cl)cc2)cc1,0.943,0.863,0.948,0.871,0.819,0.92,1.02,0.991,0.96,0.924,0.938,0.95,0.938,1.24,0.849,0.926,1.08,1.1,0.937,0.918
CNC(=O)Sc1ccc(OS(C)(=O)=O)cc1,0.955,1.02,0.858,0.925,0.77,0.848,0.953,0.847,0.96,1.01,1.02,1.01,1.02,1.54,1.09,0.933,0.953,0.864,0.817,0.938
CC1(C)C(=O)Oc2ccc(OS(C)(=O)=O)cc21,1.03,1.05,0.993,1.02,1.06,0.988,0.986,0.988,0.99,0.997,0.992,0.984,1.01,1.03,1.1,0.983,0.965,0.993,1.01,0.979
C#CCOC(=O)[C@@H](C)Oc1ccc(Oc2ncc(Cl)cc2F)cc1,0.914,0.998,0.985,1.02,1.05,0.975,0.942,1.04,0.99,0.964,0.978,1.01,0.987,0.982,0.903,0.962,0.997,0.982,1,0.979
Br[C@@H]1CC[C@@H](Br)[C@@H](Br)CC[C@@H](Br)[C@@H](Br)CC[C@H]1Br,1.01,0.983,0.795 (active),0.924,0.573 (active),0.967,0.928,0.779 (active),1.01,0.796 (active),0.934,0.897,0.979,1,1.01,0.947,0.996,0.983,0.682 (active),0.931
COC(=O)c1ccc(CNS(C)(=O)=O)cc1S(=O)(=O)NC(=O)Nc1nc(OC)cc(OC)n1,0.864,0.988,1.02,1.01,0.871,0.991,1.01,0.917,1.02,1.01,1.04,1.02,1.01,1.01,0.977,0.961,0.925,1.07,1.03,1.02
CC(C)NS(=O)(=O)NC(=O)c1cc(-n2c(=O)cc(C(F)(F)F)[nH]c2=O)c(F)cc1Cl,1.11,1.04,1.01,1.01,0.984,0.991,1.02,0.993,1.02,0.994,0.998,1.02,1.03,1.01,1.03,0.974,0.991,0.977,1.05,0.983
Cc1cc(N(C)C)nc(Cl)n1,0.999,0.916,1.02,0.985,1.26,1.02,0.98,0.985,0.976,0.977,0.97,1.02,0.992,1.06,1.11,0.947,0.99,0.998,1.03,0.998
